Results reported in PubChem BioAssay (NCATS).
Inconclusive results are not listed. A call without a number means that no potency is given here. Unmarked numbers belong to inactive results. The source made the active and inactive calls. The call rests on the fitted dose curve; in most records, active means well fitted curve in the direction sought with a large enough effect; inconclusive means small, poorly fitted or top-dose-only effect, or another doubt; inactive means no such curve, though single readings can be large; an effect the other way counts as inactive or inconclusive. *1 amine or outer side, *2 acyl side, *3 side chain or, on linkers, in order; H or OH if unused. Where a SMILES comes first, the peptide text is derived from it. [ ]: non-standard residue; d: D form. The star is where a group is joined. ξ: configuration not given here. X9 = CCC(C)(N*)C(=O)C1CC[C@@H](C(=O)N[C@@H](Cc2ccccc2)C(=O)NCC(=O)O)N1; X8 = O=C([C@@H]1CC(O)CN1[*:1])[*:2]; aIle = CC[C@@H](C)[C@H](N)C(=O)O; Thr(3ξ) = CC(O)[C@H](N)C(=O)O; ξIva = CCC(C)(N)C(=O)O; Aib = CC(C)(N)C(=O)O

How the values were obtained:
[1] = biological target: Calcium and integrin-binding protein 1 (Homo sapiens) (UniProt Q99828); assay: Primary qHTS for Identification of Calcium Integrin Binding Protein 1 (CIB1) Competitor (AID 1508620);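 further: GST tagged CIB1 binding a fluorescein labelled alphaIIb integrin peptide tracer; top concentration of the series differs between compounds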
Summary of the method: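 CIB1-GST (1 uM final) and compound incubated 15 min at room temperature before adding FITC-alphaIIb peptide tracer (100 nM final). Competition for binding read by fluorescence polarization (ex 480, em 540) after another 15 min at room temperature.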

[2] = Primary qHTS for inhibitors of nuclear receptor binding SET domain protein 2 (NSD2) in an isogenic RCH-ACV NSD2 p.E1099K mutant (9B) (AID 1645876); further: nearly all actives have a fitted effect of over 70% in size; further: potency means the concentration at half of the fitted maximal effect
[3] = biological target: N-terminal Xaa-Pro-Lys N-methyltransferase 1 (Homo sapiens) (UniProt Q9BV86); assay: Confirmatory qHTS for Inhibitors of N-terminal methyltransferase 1 (NTMT1): MTaseGlo Assay (AID 1645874);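 further: luminescence from SAH made as NTMT1 methylates SPKRIA peptide using SAM; series mostly up to about 100 µM; nearly all actives have a fitted effect of over 65% in size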
Summary of the method: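 Enzyme mix (125 nM NTMT1, 100 uM SAM) + compound, 15 min RT; + 1 uM SPKRIA, 30 min RT, dark; MTase-Glo reagent 30 min, detection solution 30 min; luminescence. % inhibition vs no-enzyme/DMSO controls, 4-parameter Hill fit.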

[4] = Primary qHTS for inhibitors of nuclear receptor binding SET domain protein 2 (NSD2) in an RCH-ACV wild type WT cells (2C) (AID 1645877); further: nearly all actives have a fitted effect of over 70% in size

Calcium and integrin-binding protein 1 (Homo sapiens), sequence (Q99828 whole entry, looked up): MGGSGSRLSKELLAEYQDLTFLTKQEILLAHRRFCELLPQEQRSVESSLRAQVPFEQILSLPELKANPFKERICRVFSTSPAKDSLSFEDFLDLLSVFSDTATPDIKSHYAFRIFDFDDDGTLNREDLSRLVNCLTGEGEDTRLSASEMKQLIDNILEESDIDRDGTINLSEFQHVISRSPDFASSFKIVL
N-terminal Xaa-Pro-Lys N-methyltransferase 1 (Homo sapiens), sequence (Q9BV86 whole entry, looked up): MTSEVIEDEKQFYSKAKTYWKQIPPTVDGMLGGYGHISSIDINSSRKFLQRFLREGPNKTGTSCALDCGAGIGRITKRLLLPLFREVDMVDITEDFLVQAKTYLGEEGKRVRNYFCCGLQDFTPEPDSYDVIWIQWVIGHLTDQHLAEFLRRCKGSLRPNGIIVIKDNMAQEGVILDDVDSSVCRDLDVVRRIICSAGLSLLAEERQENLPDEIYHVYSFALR

C=C1C(OC(C)=O)C(=O)C2C(C)(C)C(O)CCC2(C)C1CC(OC(C)=O)/C(C)=C/COC(C)=O (stereo unspecified)
Potency [1]: inactive | Potency [2]: inactive

CC(C)C(NC(=O)c1ccc(O)cc1)C(=O)N1CCCC1C(=O)Nc1c(O)cccc1C(=O)O (stereo unspecified)
Potency [1]: inactive | Potency [2]: inactive

C[C@]1(OC(=O)/C=C/c2ccccc2)C[C@@H](O)[C@]2(O)C=CO[C@@H](O[C@@H]3O[C@H](CO)[C@@H](O)[C@H](O)[C@H]3O)[C@@H]21
Potency [1]: inactive | Potency [2]: inactive

COc1cc(O)cc(C)c1C(=O)O[C@H]1[C@@H](O)[C@@H](n2ccc(=O)[nH]c2=O)O[C@@H]1CO
Potency [1]: inactive | Potency [2]: inactive

CC1(C)C2CCC1(C)C(OC(=O)C(O)(CC(=O)O)CC(=O)O)C2 (stereo unspecified)
Potency [1]: inactive | Potency [2]: inactive

C=C1CCC2C(C)(C)CC(=O)CC2(C)C1CCC(C)CCO (stereo unspecified)
Potency [1]: inactive | Potency [2]: inactive

CC(C)(O)C1OC1C1=CC(=O)C2(C)OC2C1O (stereo unspecified)
Potency [1]: inactive | Potency [2]: inactive

C[C@@H]1O[C@@H](O[C@H]2[C@H](OC(=O)[C@]34CCC(C)(C)C[C@H]3C3=CCC5[C@@]6(C)C[C@@H](O)[C@@H](O[C@@H]7O[C@H](CO)[C@@H](O)[C@H](O)[C@H]7O)[C@@](C)(CO)C6[C@H](O)C[C@@]5(C)[C@]3(C)CC4)OC[C@H](O)[C@@H]2O)[C@H](O)[C@H](O[C@@H]2OC[C@](O)(CO)[C@H]2O)[C@H]1O[C@@H]1OC[C@@H](O)[C@H](O[C@H]2O[C@H](C)[C@@H](O)[C@H](O)[C@@H]2O)[C@H]1O (stereo partly specified)
activity change, negative = inhibition [1]: 5.13% [at 12.4 µM] | activity change, negative = viability loss [2]: -25.2% [at 9.23 µM]

COC(=O)C1(C)CCCC2(C)c3ccc(C(C)C)cc3C(O)C(O)C12 (stereo unspecified)
Potency [1]: inactive | Potency [2]: inactive

CC1CC(=O)C2C(O)(C1)CC(O)C13OC1c1c(O)cccc1C(=O)C23O (stereo unspecified)
Potency [1]: inactive | Potency [2]: inactive

COc1cc(O[C@@H]2O[C@H](CO[C@H]3OC[C@](O)(CO)[C@H]3O)[C@@H](O)[C@H](O)[C@H]2O)cc(OC)c1O
Potency [1]: inactive | Potency [2]: inactive

COc1cc(C(=O)OC[C@@]2(O)CO[C@@H](O[C@H]3[C@H](Oc4ccc(O)cc4)O[C@H](CO)[C@@H](O)[C@@H]3O)[C@@H]2O)cc(OC)c1O
Potency [1]: inactive | Potency [2]: inactive

O=C(O)c1ccnc2cc(-c3nc4ccccc4n3CCN3CCCCC3)sc12
Potency [1]: inactive | Potency [3]: inactive | Potency [2]: inactive | Potency [4]: inactive

C/C=C1/[C@H](O[C@@H]2O[C@H](CO)[C@@H](O)[C@H](O)[C@H]2O)OC=C2C(=O)O[C@@H]3C[C@@H](C(C)CO)[C@H](COC(=O)C[C@H]21)[C@H]3C (stereo partly specified)
Potency [1]: inactive | Potency [2]: inactive

CC/C=C/C=C/C1(C)OC(CC(CO)OC)=CC1=O (stereo unspecified)
Potency [1]: inactive | Potency [2]: inactive

CC(C)=CCC[C@](C)(O[C@@H]1O[C@H](CO[C@@H]2O[C@@H](CO)[C@H](O)[C@H]2O[C@@H]2OC[C@@H](O)[C@H](O)[C@H]2O)[C@@H](O)[C@H](O)[C@H]1O)[C@H]1CC[C@]2(C)[C@@H]1[C@H](O)CC1[C@@]3(C)CC[C@H](O[C@@H]4O[C@H](CO)[C@@H](O)[C@H](O)[C@H]4O[C@@H]4O[C@H](CO)[C@@H](O)[C@H](O)[C@H]4O)C(C)(C)C3CC[C@]12C (stereo partly specified)
activity change, negative = inhibition [1]: -3.93% [at 12.4 µM] | activity change, negative = viability loss [2]: -9.17% [at 9.23 µM]

C=CC(C)(O)CCC1C(C)(O)CCC2C(C)(C)CCCC21C (stereo unspecified)
Potency [1]: inactive | Potency [2]: inactive

CC[C@@H](C)[C@H](NC(=O)C(C)(C)NC(=O)[C@H](CCC(N)=O)NC(=O)C(C)(CC)NC(=O)[C@H](Cc1c[nH]c2ccccc12)NC(C)=O)C(=O)N[C@H](C(=O)NC(C)(C)C(=O)N[C@@H](CC(C)C)C(=O)NC(C)(C)C(=O)N1CCC[C@H]1C(=O)N[C@@H](CCC(N)=O)C(=O)NC(C)(C)C(=O)N1CC(O)C[C@H]1C(=O)NC(C)(CC)C(=O)C1CC[C@@H](C(=O)N[C@@H](Cc2ccccc2)C(=O)NCC(=O)O)N1)C(C)O (stereo partly specified) (Ac-W[ξIva]Q[Aib][aIle][Thr(3ξ)][Aib]L[Aib]PQ[Aib][X8]-X9)
activity change, negative = inhibition [1]: 3.33% [at 12.4 µM] | activity change, negative = viability loss [2]: -38.6% [at 4.96 µM]

CC12CC34CC(O)C5C(CO)(CO)CC(=O)CC5(C)C3CC1C2C4 (stereo unspecified)
Potency [1]: inactive | Potency [2]: inactive

CC(=O)OCC1OC(OC2COC(OC3COC(OC4C(OC5C(CO)OC(OC6CCC7(C)C(CCC8(C)C7CC=C7C9CC(C)(C)CCC9(C(=O)OC9OC(CO)C(O)C(O)C9OC9OCC(OC%10OCC(O)(CO)C%10O)C(O)C9O)C(O)CC78C)C6(C)C)C(O)C5O)OCC(O)C4O)C(O)C3O)C(O)C2O)C(OC(=O)/C=C/c2ccccc2)C(O)C1OC(C)=O (stereo unspecified)
activity change, negative = inhibition [1]: -1.97% [at 12.4 µM] | Potency [2]: 1.25 µM (active)

CCC(C)C1NC(=O)C2C(C)CCN2C(=O)C(CC(O)CO)OC(=O)CCNC(=O)C(C)N(C)C(=O)C(C(C)C)N(C)C1=O (stereo unspecified)
Potency [1]: inactive | Potency [2]: inactive

CC1(C(=O)O)CCCC2(C)C3CCC4CC3(CCC12)CC4C(=O)O (stereo unspecified)
Potency [1]: inactive | Potency [2]: inactive

CC(=O)OC/C(=C/C(=O)O)CC[C@@H]1C(C)=CC(=O)[C@@H]2C(C)(C)CCC[C@@]12C
Potency [1]: inactive | Potency [2]: inactive

CO[C@H]1c2cc(C(C)C)c(O)c(O)c2[C@@]23CCCC(C)(C)C2[C@@H]1OC3=O (stereo partly specified)
Potency [1]: inactive | Potency [2]: inactive

OCC1OC(Oc2cc(O)cc(/C=C/c3ccc(OC4OC(CO)C(O)C(O)C4O)cc3O)c2)C(O)C(O)C1O (stereo unspecified)
Potency [1]: inactive | Potency [2]: inactive | Potency [4]: inactive

CC(=O)O[C@@H]1[C@H](O[C@@H]2O[C@H](CO)[C@@H](O)[C@H](O)[C@H]2O)[C@@H](O[C@@H]2O[C@@H](C)[C@H](O)[C@@H](O[C@@H]3O[C@H](CO)[C@@H](O)[C@H](O)[C@H]3O)[C@H]2O)[C@H](OC(=O)[C@]23CCC(C)(C)C[C@H]2C2=CCC4[C@@]5(C)C[C@H](O)[C@H](O[C@@H]6O[C@H](C(=O)O)[C@@H](O)[C@H](O)[C@H]6O)[C@@](C)(C(=O)O)C5CC[C@@]4(C)[C@]2(C)CC3)O[C@@H]1C (stereo partly specified)
activity change, negative = inhibition [1]: -1.12% [at 12.4 µM] | activity change, negative = viability loss [2]: -4.25% [at 9.23 µM] | activity change, negative = cell killing [4]: -3.72% [at 9.23 µM]
